From PubChem
The list is not random: actives were taken first. Their share in the collection is about 9.9%.
Tau ThT inhib = inhibitors of human tau fibril formation, thioflavin T binding; P10636; recombinant tau K18 P301L, heparin-induced fibrillization, ThT fluorescence; Potency, µM (series often up to 57.4 µM), usual class: inhibitors; 2.1% of 270,000 active; further: nearly all actives have a fitted effect of over 55% in size
Target sequence (P10636 561-689 P618L limits assumed): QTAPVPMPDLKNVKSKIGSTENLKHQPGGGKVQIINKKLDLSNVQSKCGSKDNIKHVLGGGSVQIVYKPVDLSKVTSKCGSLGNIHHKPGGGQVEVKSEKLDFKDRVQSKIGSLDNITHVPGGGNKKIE
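ThT emission at 510 nm, taken 1 hr after adding 30 uM dye, quantifies aggregates formed when 20 uM heparin acts on human tau K18 P301L for 6 hr at 37 C.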
JMJD2E inh = inhibitors of human JMJD2E histone demethylase | Potency, µM (top dose mostly 57.1 µM), usual class: inhibitors | AID 2147 | B2RXH2 | JMJD2E catalytic domain, FDH-coupled NADH fluorescence (FDH is formaldehyde dehydrogenase) | 1.6% of 230,000 active; active means well fitted inhibition curve with a large enough effect, not every such curve was filed as active; inconclusive means small, poorly fitted or top-dose-only effect, or another doubt; inactive means no such curve, though single readings can be large or run the other way; further: nearly all actives have a fitted effect of over 50% in size
Tau fluor cs = counter-screen for tau fibril formation inhibitors; tau K18 P301L (four-repeat tau fragment) Alexa594 fluorescence, heparin fibrillization; Potency, µM (titrated, usually from 57.7 µM); 0.93% of 280,000 active; AID 1463; further: nearly all actives have a fitted effect of over 55% in size
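Human K18 P301L tau (15 uM unlabeled plus 0.24 uM Alexa 594-labeled, final) in 100 mM sodium acetate pH 7 was mixed with compound and 20 uM heparin and incubated 6 hr at 37 C.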
HPGD inh = inhibitors of human 15-hydroxyprostaglandin dehydrogenase (HPGD). Potency, µM, hits mostly inhibitors. purified HPGD, NADH fluorescence kinetic, PGE2 substrate. AID 894. 4.3% of 150,000 active; active means well fitted inhibition curve with a large enough effect, not every such curve was filed as active; inconclusive means small, poorly fitted or top-dose-only effect, or another doubt; inactive means no such curve, though single readings can be large or run the other way
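20 nM HPGD preincubated 15 min at room temperature with compound in 50 mM Tris-HCl pH 8, 0.01% Tween 20. Started with 1 mM NAD+ and 30 uM prostaglandin E2; NADH fluorescence (360/450 nm) read 5 times over 30-s intervals, last minus first.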
Tau fibril FP = blocks human tau fibril formation measured by polarization | Potency, µM (titrated, usually from 57.7 µM), most hits filed as inhibitors | AID 1468 | 0.39% of 280,000 active | P10636 | K18 P301L tau heparin fibrillization, Alexa594 FP, 6 h; further: nearly all actives have a fitted effect of over 55% in size
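FP of Alexa 594-tau after heparin (20 uM) induction. Substrate: human K18 P301L, 15 uM unlabeled, 0.24 uM labeled. Buffer 100 mM sodium acetate pH 7. 6 hr, 37 C.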
ALDH1A1 inh = blocks purified human ALDH1A1 activity; P00352; Purified ALDH1A1, NADH fluorescence, propionaldehyde substrate; Potency, µM (titrated, usually from 75.3 µM), most hits filed as inhibitors; 7.3% of 220,000 active; AID 1030; active means well fitted inhibition curve with a large enough effect, not every such curve was filed as active; inconclusive means small, poorly fitted or top-dose-only effect, or another doubt; inactive means no such curve, though single readings can be large or run the other way
Target sequence (P00352 whole entry, looked up): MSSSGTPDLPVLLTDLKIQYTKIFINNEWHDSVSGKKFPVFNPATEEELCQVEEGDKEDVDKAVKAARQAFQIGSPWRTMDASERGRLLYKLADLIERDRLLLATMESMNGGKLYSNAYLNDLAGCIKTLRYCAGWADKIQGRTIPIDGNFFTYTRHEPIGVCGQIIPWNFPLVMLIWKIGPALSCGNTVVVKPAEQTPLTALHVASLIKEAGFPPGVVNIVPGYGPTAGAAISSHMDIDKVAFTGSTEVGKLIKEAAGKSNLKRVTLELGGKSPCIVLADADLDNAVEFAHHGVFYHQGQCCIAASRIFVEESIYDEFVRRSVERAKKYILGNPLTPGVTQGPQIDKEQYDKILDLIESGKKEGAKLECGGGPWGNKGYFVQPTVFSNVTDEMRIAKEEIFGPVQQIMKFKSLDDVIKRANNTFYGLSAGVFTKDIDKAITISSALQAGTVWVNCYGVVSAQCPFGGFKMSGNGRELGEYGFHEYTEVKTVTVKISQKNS
Of the large screens only hits and unclear results are named; the others gave an inactive call; ! = not active in a repeat; [ ] = remark or other dose. Unless noted, the call rests on the fitted dose curve; in most records, active means well fitted curve in the direction sought with a large enough effect; inconclusive means small, poorly fitted or top-dose-only effect, or another doubt; inactive means no such curve, though single readings can be large; an effect the other way counts as inactive or inconclusive.

Cc1cc(C(=O)N/N=C(\CCC(=O)O)c2cccs2)c2ccccc2n1	ALDH1A1 inh 25µM (no result: HPGD inh)
CCn1c2ccccc2c(=O)c2ccccc21	ALDH1A1 inh inconclusive (no result: HPGD inh)
CCCCn1c(SCC(=O)N2CCC(C)CC2)nc2ccsc2c1=O	ALDH1A1 inh 11.2µM
FC(F)(F)c1cnc(C(c2ccccn2)c2ncn[nH]2)c(Cl)c1 (stereo not given)	JMJD2E inh 25µM (no result: HPGD inh)
O=C(CN(Cc1ccc2c(c1)OCO2)C(=O)CNC(=O)c1ccco1)NC1CCCCC1	ALDH1A1 inh 22µM
Cn1cc(Br)c(C(=O)NC2C3CC4CC(C3)CC2C4)n1 (stereo not given)	HPGD inh 16µM
Cc1ccc(CNS(=O)(=O)c2cc(C(=O)Nc3ccc(C(C)C)cc3)ccc2F)cc1	Tau fluor cs inconclusive, Tau fibril FP inconclusive (no result: JMJD2E inh, HPGD inh, ALDH1A1 inh)
CC(/C=C1\SC(=S)N(NC(=O)c2ccncc2)C1=O)=C\c1ccccc1	Tau ThT inhib 10µM, Tau fluor cs inconclusive (no result: HPGD inh, ALDH1A1 inh)
NC(C(=O)N[C@@H]1C(=O)N2C(C(=O)O)=C(Cl)CS[C@H]12)c1ccccc1 (stereo not given in full)	Tau ThT inhib 28µM, JMJD2E inh inconclusive, Tau fibril FP inconclusive, ALDH1A1 inh inconclusive
CCN1C(=O)/C(=C/c2cn(C)nc2C)SC1=S	ALDH1A1 inh 4µM
CCN(CC)S(=O)(=O)c1cc(NS(=O)(=O)c2c(Cl)cccc2Cl)ccc1C	ALDH1A1 inh inconclusive
Cc1ccc(NC(=S)NNC(=S)Nc2cccc(C(F)(F)F)c2)cc1	Tau fluor cs 14µM[quencher], Tau fibril FP inconclusive (no result: Tau ThT inhib, HPGD inh, ALDH1A1 inh)
CCOC(=O)c1c(C)[nH]c(CCC(=O)NCc2ccc(OC)c(OC)c2)c1C	none (no result: JMJD2E inh, HPGD inh, ALDH1A1 inh)
Cc1ccc(OC(=O)COc2ccccc2C)c(-n2nc3ccccc3n2)c1	Tau ThT inhib inconclusive, HPGD inh inconclusive, ALDH1A1 inh 32µM
CNC(=O)[C@H]1O[C@@H](n2cnc3c(NCc4ccc(N)cc4)ncnc32)[C@H](O)[C@H]1O	none
COc1ccccc1NC(=O)OCC#CCOC(=O)Nc1ccccc1OC	none (no result: HPGD inh, ALDH1A1 inh)
Cc1ccc(C)c(NC(=O)CSc2nnc(CCCCCNC(=O)OC(C)(C)C)o2)c1	HPGD inh 18µM, ALDH1A1 inh 9.5µM
CN1CCN(C(CNC(=O)c2cccc(F)c2)c2ccc3c(c2)OCO3)CC1 (stereo not given)	none (no result: JMJD2E inh, HPGD inh, ALDH1A1 inh)
CCOc1cc(/C=C2/C(=O)N(c3ccccc3)N=C2C)ccc1OC(=O)c1ccco1	Tau ThT inhib inconclusive, JMJD2E inh inconclusive, Tau fluor cs inconclusive, HPGD inh 8.91µM, ALDH1A1 inh inconclusive
Cc1ccc(C)c(CN2C(=O)c3ccccc3Sc3ccc(C(=O)NC4CCCC4)cc32)c1	none (no result: JMJD2E inh, HPGD inh, ALDH1A1 inh)
CCOc1ccc(C(=O)NC2CC(=O)N(c3ccc(C)cc3)C2)cc1OCC (stereo not given)	none (no result: JMJD2E inh, HPGD inh, ALDH1A1 inh)
COC(=O)N/N=C/c1ccc(-c2cccc(Cl)c2)o1	Tau ThT inhib inconclusive, HPGD inh inconclusive
Cc1cc(C)nc(SCNC(=O)c2ccc(Cl)cc2)n1	HPGD inh 28µM
S=c1[nH]nc(-c2ccncc2)n1/N=C/c1ccccc1	HPGD inh 32µM, ALDH1A1 inh inconclusive
O=C1[C@@H]2C(c3cccnc3)=NO[C@@H]2C(=O)N1c1ccc(Br)cc1	ALDH1A1 inh 7.9µM (no result: HPGD inh)
CCCCn1c(SCC(=O)N2CCN(c3ccccc3)CC2)nc2ccsc2c1=O	ALDH1A1 inh inconclusive (no result: HPGD inh)
CC(=O)c1c(C)[nH]c(C(=O)COC(=O)CCCOc2ccccc2)c1C	none (no result: HPGD inh)
Cc1ccc(NCN2C(=O)C(=O)c3ccccc32)nc1	ALDH1A1 inh 0.14µM
O=c1[nH]c(CN2CCc3ccccc32)nc2scc(-c3cccs3)c12	Tau ThT inhib inconclusive, JMJD2E inh inconclusive, ALDH1A1 inh 25µM
COC(=O)c1ccc(=O)c2nc3/c(=C/O)c(O)cc(=O)c3[nH]c12	JMJD2E inh 8.91µM, Tau fluor cs inconclusive (no result: Tau ThT inhib, HPGD inh, ALDH1A1 inh)
O=C(NCCN1CCCCC1)c1ccc(Cn2c(SCc3cccc(F)c3)nc3cccnc32)cc1	none (no result: JMJD2E inh, HPGD inh, ALDH1A1 inh)
C=CCNC1=C(Cl)C(=O)c2ccccc2C1=O	ALDH1A1 inh inconclusive
Oc1ccc(-c2nc(=S)[nH][nH]2)cc1	HPGD inh inconclusive, ALDH1A1 inh inconclusive
O=C1NC(=Nc2cccc(Cl)c2)SC1Cc1cccc(Cl)c1Cl (stereo not given)	Tau fibril FP inconclusive
O=C(CSc1ncccn1)N1CCN(S(=O)(=O)c2ccccc2)CC1	none (no result: HPGD inh, ALDH1A1 inh)
CCc1ccc2c(CN3CCN(S(=O)(=O)c4cccs4)CC3)cc(=O)oc2c1	ALDH1A1 inh 12.6µM
c1ccc(Nc2nnc(SCc3cccc4ccccc34)s2)cc1	Tau fluor cs 16µM[quencher]
COc1ccc(C(C)=O)cc1CSc1nnc(Nc2ccc(C)cc2)s1	Tau fluor cs inconclusive, HPGD inh inconclusive, ALDH1A1 inh inconclusive
O=C(NC(=S)Nc1ccc(Cl)cc1)c1ccccc1	ALDH1A1 inh 15µM (no result: HPGD inh)
Oc1[nH]c2ccccc2c1N=Nc1ccccc1	Tau ThT inhib inconclusive, Tau fluor cs inconclusive (no result: HPGD inh, ALDH1A1 inh)
CC(/C=C1\SC(=S)N(NC(=O)c2ccc(C)cc2)C1=O)=C\c1ccccc1	Tau ThT inhib inconclusive
CCOc1cccc(C(=O)NC(=S)Nc2cccc(C)c2)c1	Tau ThT inhib inconclusive, ALDH1A1 inh 8.9µM
COC(=O)c1ccc(NC(=O)C(OC)c2ccccc2)cc1 (stereo not given)	ALDH1A1 inh inconclusive (no result: HPGD inh)
c1ccc(Cn2nnc(CNc3ccccc3)c2-c2c(CNc3ccccc3)nnn2Cc2ccccc2)cc1	none (no result: HPGD inh, ALDH1A1 inh)
CC(=O)N/C(=C/c1ccc(OS(=O)(=O)c2ccc(C)cc2)cc1)C(=O)NCCCO	ALDH1A1 inh 2.24µM (no result: HPGD inh)
CC(C)CCn1cnc2c(cnn2-c2ccc(F)cc2)c1=O	HPGD inh 11.2µM, ALDH1A1 inh inconclusive
CC(C(=O)N1CCCCC1)N1C(=O)c2ccccc2C1=O (stereo not given)	ALDH1A1 inh inconclusive
Cc1cc(/C=C2\C(=N)N3N=C(c4ccco4)SC3=NC2=O)c(C)n1Cc1ccccc1	Tau ThT inhib 12.6µM, JMJD2E inh inconclusive, Tau fluor cs inconclusive, ALDH1A1 inh inconclusive (no result: HPGD inh)
COc1cc(/C=N/NC(N)=S)ccc1OCC(=O)Nc1ccc(C)cc1	ALDH1A1 inh 25µM
COC(=O)NCc1c(C)nn(-c2ccccc2)c1-n1cccc1	none (no result: JMJD2E inh, HPGD inh, ALDH1A1 inh)
Cc1cc(/C=C2/NC(=O)N(Cc3ccccc3F)C2=O)c(C)n1C	Tau ThT inhib inconclusive, JMJD2E inh inconclusive, ALDH1A1 inh 1.12µM
Oc1cc(Br)ccc1C=Nc1ccc(N2CCCCC2)cc1	Tau ThT inhib 14µM, Tau fluor cs inconclusive (no result: HPGD inh)
CCCCC1(C)NC(=O)N(CC(=O)Nc2ccc(S(=O)(=O)N3CCOCC3)cc2)C1=O (stereo not given)	ALDH1A1 inh 3.2µM
c1ccc(-c2nn3c(C4CCCCC4)nnc3s2)nc1	ALDH1A1 inh inconclusive
CCOc1[nH]c(/N=C/c2ccco2)c(C#N)c1C#N	Tau ThT inhib inconclusive, HPGD inh inconclusive, Tau fibril FP inconclusive, ALDH1A1 inh 20µM
